From PubChem BioAssay AID1159580 (chemical genetic matrix, 2015)
About 2,000 (36%) of roughly 5,500 compounds were called active. Roughly 18% stayed inconclusive and do not appear here. Rule as the data show it: active = normalized growth mostly below about 0.91 (no sharp cut-off); inconclusive = no clear call, values can overlap the other calls; inactive = mostly above about 0.92. This is one part of the list.

Experiment: chemical genetic growth profiling, strain panel (AID 1159580);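 also: tested at 20 µM; growth read once vehicle control cultures reached saturation at 30 °C; 1 = growth at the plate median or of vehicle wells; lower values mean less growth of the strain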
Details: S. cerevisiae deletion strains, growth OD

Measured: normalized growth

CCOc1ccc(NC(=O)CC(C)O)cc1 (stereo not drawn)
inactive: locus YHR030C, strain SLT2, stronger effect = lower value 1.02 | locus YHR079C, strain IRE1, stronger effect = lower value 1.02 | locus YJL095W, strain BCK1, stronger effect = lower value 1.02 | locus YJR066W, strain TOR1, stronger effect = lower value 0.94 | locus YLR113W, strain HOG1, stronger effect = lower value 1.06 | locus YNL183C, strain NPR1, stronger effect = lower value 0.939 | locus YOR231W, strain MKK1, stronger effect = lower value 1.01 | locus YPL256C, strain CLN2, stronger effect = lower value 1.01
